Assay outcomes deposited in PubChem by National Center for Advancing Translational Sciences (NCATS).
Tb PYK inh = blocks Trypanosoma brucei pyruvate kinase; Q57TT1; TbPYK enzyme, Kinase-Glo Plus ATP luminescence, 45 min; Potency, µM (titrated, usually from 76.8 µM), for the others: at the highest dose activity, negative = inhibition, most hits filed as inhibitors; 410,000 tested, 0.12% active; further: potency means the concentration at half of the fitted maximal effect; on the % scale 0 is the no-effect control and ±100 the full control effect; nearly all actives have a fitted effect of over 50% in size
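Readout: single end-point luminescence (Kinase-Glo Plus, 10 min). Reaction conditions were TbPYK/substrate plus 130 uM ADP, 45 min at RT, pH 7.2 TEA buffer. No-enzyme wells served as controls, and data were normalized before concentration-response fitting.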
Shiga inhibitor = Shiga toxin inhibition; Vero cells, Shiga toxin protein synthesis inhibition reporter; inhibition, % at 38.7 µM; 290,000 tested, 9.2% active; in the data active means inhibition mostly above about 28%, no sharp cut-off; inactive means mostly below about 43%; further: 0% is about no effect
RE007 growth inh = less growth of the S. pombe RE007 Vpr strain | Potency, µM (highest dose often 92.2 µM), inactives show at the top dose activity change, negative = less growth, usual class: inhibitors | S. pombe RE007 Vpr strain, BacTiter-Glo ATP luminescence, 24 h | 360,000 tested, 0.21% active; active means well fitted falling curve with a large enough effect; inconclusive means small, poorly fitted or top-dose-only effect; inactive means no such curve, though single readings can be large or run the other way; further: potency means the concentration at half of the fitted maximal effect; on the % scale 0 is the no-effect control and ±100 the full control effect; nearly all actives have a fitted effect of over 50% in size
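Fission yeast strain RE007, carrying one chromosomally integrated HIV-1 vpr copy, was seeded at OD 0.01 in PMG+AL medium with 23 nL pinned compound. After 24 h at 30 °C and 99% humidity, viability was read by BacTiter-Glo luminescence.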
Cycloheximide cs = affects cycloheximide protein synthesis inhibition readout, counter-screen. 300,000 tested, 12% active. cell reporter, cycloheximide protein synthesis inhibition counterscreen. AID 2314. max response, %; in the data active means max response mostly above about 13%, no sharp cut-off; inactive means mostly below about 14%; further: read at 38.3 µM for the half of the compounds with a filed dose; 0% is about no effect
LmPK inh = LmPK (Leishmania mexicana) enzyme inhibition; Q27686; purified LmPK, Kinase-Glo ATP luminescence, 1 h; Potency, µM (highest dose often 57.5 µM), for inactives: at the highest dose activity change, negative = inhibition, most hits filed as inhibitors; 290,000 tested, 0.37% active; AID 1721; further: potency means the concentration at half of the fitted maximal effect; on the % scale 0 is the no-effect control and ±100 the full control effect
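Pyruvate kinase activity monitored as ATP production (luciferase luminescence). Conditions: 0.1 nM enzyme, 0.5 mM PEP, 0.1 mM ADP, 1 h, RT; normalized against uninhibited and no-enzyme wells.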
Giardia FBPA inh = Giardia lamblia aldolase inhibition. purified Giardia FBPA. A8B2U2. Potency, µM (doses to about 59.6 µM), without a hit: at the highest dose activity, negative = inhibition, actives largely listed as inhibitors. 290,000 tested, 0.71% active; further: potency means the concentration at half of the fitted maximal effect; on the % scale 0 is the no-effect control and ±100 the full control effect; nearly all actives have a fitted effect of over 55% in size
Target sequence (A8B2U2 whole entry, looked up): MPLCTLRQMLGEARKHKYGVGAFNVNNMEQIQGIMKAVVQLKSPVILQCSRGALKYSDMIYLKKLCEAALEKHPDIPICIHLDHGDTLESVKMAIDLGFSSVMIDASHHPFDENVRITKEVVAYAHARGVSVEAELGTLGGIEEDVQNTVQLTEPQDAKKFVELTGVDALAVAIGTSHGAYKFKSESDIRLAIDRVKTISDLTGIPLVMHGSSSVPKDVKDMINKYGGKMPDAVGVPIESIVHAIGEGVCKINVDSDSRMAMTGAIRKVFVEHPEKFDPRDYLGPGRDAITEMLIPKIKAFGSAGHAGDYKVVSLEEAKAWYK
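40 nM FBPA preincubated 10 min at RT with compound (up to 57.5 uM final), then substrate plus GAPDH/TPI/NAD/arsenate coupling and diaphorase/resazurin added. Fluorescence read after 20 min at RT, 525/598 nm.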
* marks the source's active call; other numbers are inactive results; [ ] = dose if it differs, or a comment. The sample as a whole holds a higher share of hits than the screen did. Unless noted, the call rests on the fitted dose curve; in most records, active means well fitted curve in the direction sought with a large enough effect; inconclusive means small, poorly fitted or top-dose-only effect, or another doubt; inactive means no such curve, though single readings can be large; an effect the other way counts as inactive or inconclusive.

O=C(COc1ccccc1Br)NCc1ccco1 was read as Tb PYK inh -3%, Shiga inhibitor 45, RE007 growth inh 11%, Cycloheximide cs 19*, LmPK inh -1% and Giardia FBPA inh 0%.
Screening COc1ccc(NC(=O)/C(=C\c2ccc(OC)c(OC)c2)NC(=O)c2ccco2)cc1 returned Tb PYK inh 1%, Shiga inhibitor -18, RE007 growth inh -1%, Cycloheximide cs 2 and LmPK inh -10%.
`CCCCOC(=O)Nc1ccc(C(C)C)cc1` gave Tb PYK inh -5%, Shiga inhibitor 86*, RE007 growth inh -23%, Cycloheximide cs 40*, LmPK inh 1% and Giardia FBPA inh -12%.
Screening CCC(C)NC(=O)CSc1nc2cc3c(cc2c(=O)n1CCCCCC(=O)NCc1ccc2c(c1)OCO2)OCO3 (stereo unspecified) returned Tb PYK inh 5%.
For COc1ccc(C(=O)Nc2ccc(Cl)cn2)cc1Cl the results were Tb PYK inh 9%, Shiga inhibitor 79*, RE007 growth inh -7%, Cycloheximide cs 50*, LmPK inh -3% and Giardia FBPA inh -22%.
Screening NC(=O)C1(Nc2ccc(Cl)cc2)CCCC1 returned Tb PYK inh -1% and RE007 growth inh 10%.
`O=C1CC(c2ccccc2)Sc2ccccc2N1Cc1ccccc1F` (stereo unspecified) gave Tb PYK inh 1%.
For CCOc1ccccc1N1CC(c2nc3ccccc3n2CCCOc2ccccc2)CC1=O (stereo unspecified) the results were Tb PYK inh 3%.
Screening CCNC(=O)C/C(C)=N/NC(=O)C(=O)Nc1ccc(CC)cc1 returned Tb PYK inh 1%, Shiga inhibitor 37, RE007 growth inh 1%, Cycloheximide cs 26*, LmPK inh 0% and Giardia FBPA inh 5%.
`CCOc1ccc(CC(=O)Nc2c(C(=O)Nc3ccc(OC)cc3OC)oc3ccccc23)cc1` gave Tb PYK inh 2%.
Screening CCCCN(C)S(=O)(=O)c1cc(-c2nnc3c4ccccc4c(C)nn23)ccc1C returned Tb PYK inh 0%.
`CCOc1ccc(S(=O)(=O)N2CCCC(C(=O)N3CCOCC3)C2)cc1C` (stereo unspecified) gave Tb PYK inh 7%, Shiga inhibitor -6, RE007 growth inh -6%, Cycloheximide cs -1, LmPK inh 1% and Giardia FBPA inh 6%.
Screening O=c1ccc2ccc(OCCOc3cccc(Cl)c3)cc2o1 returned Tb PYK inh -3%, Shiga inhibitor 66*, RE007 growth inh 2%, Cycloheximide cs 24* and LmPK inh -6%.
Cc1ccc(NC(=O)C2(c3ccccc3)CC2(Cl)Cl)cc1C (stereo unspecified) was read as Tb PYK inh -2%, Shiga inhibitor 128*, RE007 growth inh 4%, Cycloheximide cs 66*, LmPK inh 2% and Giardia FBPA inh -2%.
Screening COc1ccc(/C=C2/SC(=S)N(CCCC(=O)N3CCN(C)CC3)C2=O)cc1 returned Tb PYK inh -16%, Shiga inhibitor 35*, RE007 growth inh -4%, Cycloheximide cs 12*, LmPK inh inconclusive and Giardia FBPA inh -3%.
Cc1ccccc1-n1c(-c2ccc(Br)o2)n[nH]c1=S was read as Tb PYK inh inconclusive and RE007 growth inh -3%.
`COc1ccc2c(=O)c(-c3ccccc3)coc2c1` gave Tb PYK inh -10%, Shiga inhibitor 84*, RE007 growth inh -2%, Cycloheximide cs 52*, LmPK inh inconclusive and Giardia FBPA inh 10%.
CC(C)COC(=O)NCCCOC(=O)Nc1ccccc1 was read as Tb PYK inh -1%, Shiga inhibitor 16, RE007 growth inh -4%, Cycloheximide cs 37*, LmPK inh -5% and Giardia FBPA inh 3%.
Cc1cccc(-n2nnc(C(=O)NCc3ccco3)c2N)c1 was read as Tb PYK inh -15%, Shiga inhibitor 38*, RE007 growth inh 20%, Cycloheximide cs 21*, LmPK inh 0% and Giardia FBPA inh -4%.
Cc1ccc(-c2nc3ccccc3c(=O)n2O)cc1 was read as Tb PYK inh 2%, Shiga inhibitor 19, RE007 growth inh inconclusive, Cycloheximide cs 5, LmPK inh 3% and Giardia FBPA inh -24%.
O=C(Cn1nc(-c2ccccc2)c2cnc3ccccc3c21)Nc1ccccc1 was read as Tb PYK inh 1%.
Screening COc1ccc(-c2cn3cc(C)ccc3n2)cc1OC returned Tb PYK inh -8%, Shiga inhibitor 55*, RE007 growth inh inconclusive, Cycloheximide cs 33*, LmPK inh 16µM* and Giardia FBPA inh -26%.
`Cc1ccc(-c2nn(-c3ccccc3)cc2CO)o1` gave Tb PYK inh -2%, Shiga inhibitor 85*, RE007 growth inh inconclusive, Cycloheximide cs 34*, LmPK inh -5% and Giardia FBPA inh 2%.
Screening Cc1cc(C)cc(NC(=O)c2ccc(CSc3nnc(C)s3)cc2)c1 returned Tb PYK inh 1%, Shiga inhibitor 80*, RE007 growth inh -15%, Cycloheximide cs 29*, LmPK inh 0% and Giardia FBPA inh -2%.
`CCOC(=O)C1(Cc2ccccc2Cl)CCN(C(=O)CCn2ccnc2C)CC1` gave Tb PYK inh 0%, Shiga inhibitor 68*, RE007 growth inh -5%, Cycloheximide cs 42*, LmPK inh -2% and Giardia FBPA inh -4%.
For Cc1ccc(OCCNC(=O)c2ccc(COc3ccccc3)o2)cc1 the results were Tb PYK inh 1% and RE007 growth inh 28%.
For O=C(CC1N=C2c3ccccc3N=C(SCc3cccc(F)c3)N2C1=O)NCc1cccs1 (stereo unspecified) the results were Tb PYK inh 2%.
COc1cc(/C=C(\C#N)c2nc3ccccc3[nH]2)ccc1OC(=O)c1ccco1 was read as Tb PYK inh 6%, Shiga inhibitor 43*, RE007 growth inh -12%, Cycloheximide cs 48*, LmPK inh -2% and Giardia FBPA inh 0%.
For CCOC(=O)C1(Cc2cccc(Cl)c2)CCCN(C(=O)c2cc(CC)on2)C1 (stereo unspecified) the results were Tb PYK inh 8%, Shiga inhibitor 62*, RE007 growth inh 1%, Cycloheximide cs 43* and LmPK inh -8%.
CCCCC(=O)Nc1ccc(C(=O)OCc2cc(=O)n3ccsc3n2)cc1 was read as Tb PYK inh 4%.
For COc1ccc(NC(=O)c2cccn(CC=C(C)C)c2=O)cc1 the results were Tb PYK inh -3%, Shiga inhibitor 58*, RE007 growth inh -6%, Cycloheximide cs 40*, LmPK inh 8% and Giardia FBPA inh 3%.
